This is one part of a sample in which hits are shown more often than they occur.
Pf Dd2 growth – blocks in vitro growth of P. falciparum Dd2; 4.3% of 120,000 active; P. falciparum Dd2 growth, SYBR Green, 72 h; Potency, µM (top dose mostly 28.9 µM), hits mostly inhibitors; active = well fitted inhibition curve with a large enough effect; note: nearly all actives have a fitted effect of over 65% in size
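Readout: SYBR Green fluorescence, 485 nm excitation, 535 nm emission, after ~16 h lysis at 37C. Before that, Dd2-infected red cells (2.5% hematocrit) grew 72 h with compound, 29 uM top final concentration.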
Large screens that a line does not name were inactive.

COC[C@H]1C[C@@H](NC(=O)c2cc(C)on2)[C@H](O)[C@@H]1O	none
COCCOC1CCOC2(CCN(C(=O)c3n[nH]c4ccccc34)CC2)C1 (stereo not given)	none
CCOC(=O)c1ccccc1NC(=O)N(C(C)C)C1CCN(C(C)=O)CC1	none
CCn1cc(C(=O)N2CCOc3c(O)cc(-c4ccccc4C)cc3C2)cn1	Pf Dd2 growth 13µM
CCOC(=O)N1CCN(C(=O)c2ccc3c(c2)N(Cc2cccc(Cl)c2)C(=O)c2ccccc2S3=O)CC1 (stereo not given)	none
CCc1ccc(-c2nc3cc(NC(=O)c4ccc(C)c(C)c4)ccc3o2)cc1	none
COc1ccc(-c2cn3c(n2)sc2cc(C(=O)NCc4ccccc4OC)ccc23)cc1	none
COc1ccc2nc(N(Cc3cccnc3)C(=O)C3CCCCC3)sc2c1	Pf Dd2 growth 2.51µM
c1ccc(-c2nc(CC3CCCNC3)no2)nc1 (stereo not given)	none
Cc1ccc2[nH]c(=O)c(CN3CCCN(c4ccncc4)CC3)cc2c1	none
COCc1cc(C[C@@H]2CC[C@H](O)[C@@H](CNS(=O)(=O)c3ccccc3)O2)no1	none
O=C(O)[C@]12CN(Cc3ccncc3)C[C@H]1CN(C1CCOCC1)C2	none
CCOCCn1c(=O)[nH]c2cc(C(=O)NCc3nnc(C)o3)ccc21	none
CCCNC(=O)C1COC2(CCN(C(=O)Cc3ccccc3)CC2)N1C(=O)c1cccc(C)c1 (stereo not given)	none
CCNC(=O)NCC1c2cc(OC)c(OC)cc2CCN1C(=O)Nc1ccccc1OC (stereo not given)	none
O=C(NC1CCCCC1)C1CCN(C(=O)N2CC3CC(C2)[C@H]2CCCC(=O)N2C3)CC1 (stereo not given in full)	none
Cn1cnnc1CC1CCN(C(=O)C2CCCC2)C1 (stereo not given)	none
Cc1noc(C)c1S(=O)(=O)N1CCCC(c2[nH]ccc2C(N)=O)C1 (stereo not given)	none
CCCn1c(C)cnc1CC1CCCN(S(=O)(=O)c2cc(OC)ccc2OC)C1 (stereo not given)	Pf Dd2 growth 1.26µM
COc1cc2cc(CN3CCC[C@@H]3CO)c(-c3cccc(Cl)c3)nc2cc1OC	Pf Dd2 growth 13µM
c1ccc(-n2cc(CN3CCC(Oc4ccncc4)CC3)nn2)cc1	none
COc1cc2c(cc1OC)C(COc1ccc3c(C)cc(=O)oc3c1)N(C(=O)CC(C)C)CC2 (stereo not given)	Pf Dd2 growth 11µM
N#CC1CCN(C(=O)c2nc(-c3cccnc3)c3cnccn23)CC1	none
Cc1cccc(Nc2ncc(NC(=O)c3cccc(F)c3)c(Nc3cccc(C)c3)n2)c1	Pf Dd2 growth 2.2µM
COc1ccc(Cl)cc1S(=O)(=O)N1CCc2nn(C)c(=O)n2CC1	none
Cc1ccc(Cl)cc1N1CCN(C(=O)Cn2cnc3onc(-c4ccc(F)cc4)c3c2=O)CC1	none
Cc1ccc2nc(N(Cc3cccnc3)C(=O)C3COc4ccccc4O3)sc2c1 (stereo not given)	none
COc1ccc(-n2ncc(C(=O)NCCN3CCOCC3)c2C2CCN(C(=O)OC(C)(C)C)CC2)cc1	none
O=C(NC1CCN(c2cc(-c3ccccc3)[nH]n2)CC1)c1ccc(F)cc1F	none
O=C(NC1CCCC1)c1ccc(OC2CCN(CCCC(F)(F)F)CC2)c(Cl)c1	Pf Dd2 growth 1.4µM
C=CCN(Cc1cccc(OC)c1)C(=O)c1ccccc1C#N	none
COCC(=O)N(C1CCOCC1)C1CCN(C(=O)c2ccc(OC)cc2C)CC1	none
CN(C)C[C@@H]1CN(C)C[C@H]1NS(=O)(=O)c1ccc(Br)cc1	Pf Dd2 growth 1.8µM
COc1ccc(-c2nc3ccc(Cl)cn3c2Nc2ccc(C)cc2)cc1	none
O=C(Nc1ccc(Oc2ccccc2F)cc1)C1CCCCN1C(=O)c1cccnc1 (stereo not given)	none
O=C1CO[C@H]2CN(Cc3c[nH]c4ccccc34)C[C@H]2N1	none
O=C(NC1CCCCC1)[C@@H]1C[C@@H](O)CN1C1CCN(C(=O)c2n[nH]c(=O)c3ccccc23)CC1	none
Cc1ccc(-n2ncc(C(=O)NCCc3ccccc3)c2C2CCN(C(=O)OC(C)(C)C)CC2)c(C)c1	Pf Dd2 growth 10µM
O=C(NC1CCN(Cc2ccccc2)CC1)c1ccc(Cn2c(=O)c3ccccc3n(Cc3ccc(Cl)cc3)c2=O)cc1	Pf Dd2 growth 5µM
CN(CCC(O)c1ccccc1)c1nccc(-c2cccnc2)n1 (stereo not given)	Pf Dd2 growth 10µM
Cc1ccc(-c2nc(CCNC(=O)c3ccc(C)c(C)c3)cs2)cc1	none
Cc1cccc(OCC(=O)N2CCC[C@H]2c2nc(-c3ccc(F)cc3)no2)c1	none
CC(C)C1CN(C(=O)c2ccc(F)cn2)CCC(=O)N1Cc1ccc(F)cc1 (stereo not given)	none
O=c1[nH]c(C2CCN(CC3CCCC3)CC2)nc2ccc(F)cc12	none
COc1ccccc1C(=O)N1CCc2nc(C)nc(-c3ccc(Cl)cc3)c2C1	none
CC1CCCCN1C(=O)c1ccc2c(c1)N(Cc1cccc(Cl)c1)C(=O)c1ccccc1S2=O (stereo not given)	none
COCCN1C(=O)[C@H]2CN(Cc3ccc(C)s3)C[C@H]2C1=O	none
COc1cc(Cl)c(C)cc1NC(=O)CN1C(=O)C(c2ccccc2)=NC12CCCC2	Pf Dd2 growth 11µM
CN(C)c1ccc(CN(C)C2CCOc3ccccc32)cc1 (stereo not given)	none
